Data reported in the supplement of paper PMC10338343.
± gives the standard deviation. Whole data set: some 8,200 sequences, median “pre-steady-state target cleavage rate” near 0.024, cut for the highest 2% near 1.3. What follows is part of a selection rich in the highest values, with near analogues and random picks from the rest.

Test system: MIWI (PIWIL1) piRISC loaded with L1MC piRNA (30 nt)
Assay: pre-steady-state target cleavage rate (min^-1); MIWI and MILI are mouse PIWI proteins and EfPiwi is from a freshwater sponge; tags in brackets are library labels; higher = faster piRNA-guided slicing of the target
Conditions: guide: L1MC piRNA 5'p-UAACUAAAUACUAUGCAAGCUGUAGGUCCU
Summary of the method: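 In HEPES–potassium acetate buffer at 33 °C, […] transcribed, DNA-blocked target RNA library was mixed with 1 nM active affinity-purified piRISC carrying one synthetic guide, with or without 500 nM GTSF1 partner protein, for 0–8 or 0–960 min. Uncleaved targets were sequenced and normalised to depth and to weakly complementary targets; three trials were pooled and k3 was capped at 0.0001 min^-1. The pre-steady-state cleavage rate followed from a burst-and-steady-state fit.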

[1] = auxiliary factor: 500 nM mouse GTSF1
[2] = auxiliary factor: none (no GTSF1)
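Further: 1 nM active piRISC with 0.1 nM target library at 33 °C single turnover.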

Sequence	pre-steady-state target cleavage rate [1]	pre-steady-state target cleavage rate [2]
UCCUCCACAGCUUGCAUAGUAUUUAGUUA	0.736 ± 0.027	0.0534 ± 0.011
AGGACGUACAGCUUGCAUAGUAUUUAGAAA	0.432 ± 0.06	0.0172 ± 0.0052
UCCACCCUACAGCUUGCAUAGUAUUUAGUUA	0.831 ± 0.055	0.0575 ± 0.012
UGGAGCUACAGCUUGCAUAGUAUUUAGUAA	0.953 ± 0.06	0.0465 ± 0.0085
UCCUGGAACACCUUGCAUAGUUUUUAGUUA	0.148 ± 0.023	0.0142 ± 0.0044
UCCUGCUACAGCUUGCAUAGAUUUUAGAAA	0.00439 ± 0.0033	
ACCUCCUACAGCUUGCAUAGUAUUUAGUUA	1.35 ± 0.052	0.0784 ± 0.012
UGGACCUGCAGCUUGCAUAGUAUUUAGUUA	1.57 ± 0.099	0.0683 ± 0.013
UGGACCUUCUGCUUGCAUAGUAUUUAGUUA	1.3 ± 0.066	0.0534 ± 0.0096
UCCUGGAACAGCUUGCAUGUAUUUAGUUA	0.103 ± 0.015	0.00591 ± 0.0032
UCCUGGAUGUGCUUGGAUAGUAUUAAGUUA	0.0897 ± 0.022	0.00634 ± 0.0041
UCGACCUACAGCUUGCAUAGUAUUAGUUA	0.346 ± 0.053	
UCCUGCCACAGCUUGCAUAGUAUUUAGUUA	1.2 ± 0.051	0.0769 ± 0.013
UGGACCUACAGCUUGCAUAGUAUUUAGUUC [g2:g29:cont:t1C]	1.14 ± 0.068	0.0625 ± 0.012
AGGACCUACAGCUUGCAUAGAAUUUUGUUA	0.501 ± 0.047	0.0183 ± 0.0047
UCGACCUAGCAGCUUGCAUAGUAUUUAGUUA	1.34 ± 0.058	0.0726 ± 0.016
UCCAACUACAGCUUGCAUAGUAUUUAGUUA	0.646 ± 0.038	0.0478 ± 0.0076
UCCUGGAUGUCGAACGUAUGAUUUUAGUUA	< 0.0001	
UCCUGGUACAGCUUGCAAAGUAUUUAGUUA	0.711 ± 0.046	0.0405 ± 0.0074
UCCUGCUACAGCUAGCAUAGAAUUUAGUUA	0.528 ± 0.048	0.0108 ± 0.0032

Sequence	pre-steady-state target cleavage rate [1]	pre-steady-state target cleavage rate [2]
AGGACCUACAGCCUUGCAUAGUAUUUAGUUA	1.23 ± 0.069	0.0878 ± 0.019
UCCUCGUACAGCUUGCUUAGUAUUUAGUUA	1.51 ± 0.069	0.0419 ± 0.0089
UGGACCUACAGCUUGCAUAGUAUUUUAGUUA	1.38 ± 0.079	0.0467 ± 0.012
UCGACGUACAGCUUGCAUUGUAUUUAGUUA	0.883 ± 0.027	0.0351 ± 0.0076
UCCUGGAACAGCUUGGAUAGUAUUUAGUUA	1.18 ± 0.043	0.0808 ± 0.015
UCCUGCUACAGCUUGCAAAGUAUUUAGUUA	0.619 ± 0.037	0.03 ± 0.0055
UCGACCAUGAGCUUGCAUAGUAUUUAGUAA	0.804 ± 0.049	0.0343 ± 0.0083
UCCACCUACAGCUUACAUAGUAUUUAGUUA	0.753 ± 0.034	0.0222 ± 0.0039
UCGUCCUACAGCUUGCUUAGUAUUUAGUUA	1.43 ± 0.047	0.0358 ± 0.0073
UCCUCCUACAGCUUGAUAGUAUUUAGUUA	0.824 ± 0.05	0.00583 ± 0.0021
UCCUCGUUCAGCUUGCAUAGUAUUUAGUUA	1.4 ± 0.041	0.0653 ± 0.014
UCCUGGUUCAGCUUGCAUAGUAUUUAGUUA	0.972 ± 0.042	0.0721 ± 0.016
UCGACCUACAGCUUGCAUAGUUAAUUCAAA	0.538 ± 0.15	
AGGACGUACAGCUUGCAUAGUAUUUAGUUA	1.19 ± 0.048	0.0866 ± 0.014
UCGACCUUCAGCUUGCUUAGUAUUUAGUUA	1.33 ± 0.05	0.0363 ± 0.0088
UCCACCUACAGCUUGGUAAGUAUUUAGUUA	0.0619 ± 0.011	
UCCUGCUUCAGCUUGGAUAGUAUUUAGUUA	1.18 ± 0.078	0.049 ± 0.0081
UGGACGUACUGCUUGCAUAGUAUUUAGUUA	1.01 ± 0.051	0.056 ± 0.0091
AGCACCUACAGCUUGCUUAGUAUUUAGUUA	0.978 ± 0.079	0.0389 ± 0.0089
UCCUCCUACAGCUUGCAUAGUAUUUAGUUU [g2:g26:cont:t1U]	1.29 ± 0.04	0.0826 ± 0.02

Sequence	pre-steady-state target cleavage rate [1]	pre-steady-state target cleavage rate [2]
AGGUGCUACAGCUUGCAUAGUAUUUAGUUA	1.23 ± 0.064	0.0832 ± 0.016
UGGACCUACACCUUGCUUAGUAUUUAGUUA	1.1 ± 0.062	0.0262 ± 0.0061
UGGACCUACACGAUGCAUAGUAUUUAGAAA	0.122 ± 0.016	
UCCUGGCACAGCUUGCAUAGUAUUUAGUUA	0.456 ± 0.081	0.0452 ± 0.011
AGGACCUACAGCUUGCAUAGUUUUUAGAUA	0.259 ± 0.034	0.0189 ± 0.0055
AGGACCUACAGCUUGCUUAGUAUUUAGAAA	0.486 ± 0.063	0.00737 ± 0.0028
UGGACGUUCAGCUUGCAUAGUAUUUAGUUA	1.37 ± 0.052	0.0691 ± 0.012
UGGACCUACAGCUUGCUUACUAUUUAGUUA	0.493 ± 0.031	0.0127 ± 0.0038
UGGACCUACAGCUUGCAUAGUAUUUAGUUG [g2:g29:cont:t1G]	0.456 ± 0.037	0.0555 ± 0.01
UCCACCUACAGCUUAGCAUAGUAUUUAGUUA	1.02 ± 0.03	0.0144 ± 0.0034
UGCUCCUACAGCUUGCAUAGUAUUUAGUAA	1.07 ± 0.045	0.0382 ± 0.0079
AGCACCUACAGCUUGCAUAGUAUUUAGUUA	1.19 ± 0.16	0.246 ± 0.073
UCCUGGAUGAGCUUGAAUAGUAUUUAGUUA	0.944 ± 0.045	0.0233 ± 0.007
ACGACCUACAGCUUGCAUAGUAUUUAGUAA	1.11 ± 0.042	0.0771 ± 0.016
UGGACGUACAGCUUGCAUAGUAUUUUCAAA	0.213 ± 0.034	0.00471 ± 0.0022
UGGACCUACAGCUAUGCAUAGUAUUUAGUUA	1.24 ± 0.11	0.0371 ± 0.0083
UCGACCUACAGCUUGCAUAGUUAAUAGUUA	0.122 ± 0.019	0.00697 ± 0.0029
UCCUGGUACACGUUGCAUAGUAUUUAGUAA	0.178 ± 0.041	
UCGACCUACAGGUUGCAUAGUAUUUACAAA	0.183 ± 0.026	
UGGACGAACAGCUUGCAUAGUAUUUAGUUA	1.17 ± 0.036	0.0856 ± 0.015
